According to PubChem BioAssay (EPA / NIEHS):
More than one record can exist for a structure, and the calls need not agree. Active and inactive are the calls of the source. How the source made its calls: active means hit-call score of the fitted dose curve at least 0.9, where 1 is the maximum; inactive means score below 0.9.

These compounds were tested on Matrix Metallopeptidase 1 (MMP1), MMP1 (gene 4312) (assay: BSK_BE3C_MMP1: BioMAP Diversity Plus: BE3C Assay for Matrix Metallopeptidase 1 (MMP1) Biomarker Activity (AID 2283024)). Details: primary human bronchial epithelial cells; actives raise or lower the signal.
Experimental: BSK_BE3C is a cell-based, multiplexed-readout assay that uses bronchial epithelial cell, a human lung primary cell, with measurements taken at 24 hours after chemical dosing in a 96-well plate.BSK_BE3C_MMP1 is an assay component measured in the BSK_BE3C assay. It measures MMP-1 antibody related to regulation of gene expression using ELISA technology.Data from the assay component BSK_BE3C_MMP1 was analyzed into 1 assay endpoint. This assay endpoint, BSK_BE3C_MMP1, was analyzed with bidirectional fitting relative to DMSO as the negative control and baseline of activity. Using a type of binding reporter, gain or loss-of-signal activity can be used to understand changes in the signaling as they relate to the gene MMP1. Furthermore, this assay endpoint can be referred to as a primary readout, because this assay has produced multiple assay endpoints where this one serves a signaling function. To generalize the intended target to other relatable targets, this assay endpoint is annotated to the protease intended target family, where the subfamily is matrix metalloproteinase.
The levels of cell surface (or secreted, indicated by the prefix "s") biomarker endpoints were measured by ELISA. Overt cytotoxicity to cells in confluent adherent cultures (all systems other than the BT system) was assessed by measuring total protein levels using sulforhodamine B (SRB) staining in parallel cultures at the time of biomarker measurements, indicated as SRB endpoints. For proliferation assays for adherent cell types, individual cell types are cultured at sub-confluence and relative cell numbers quantified by SRB staining at time points optimized for each system (48 h: 3C and CASM3C systems; 72 h: BT and HDF3CGF systems; 96 h: SAg system). SRB was performed by staining cells with 0.1% SRB after fixation with 10% TCA and reading wells at 560 nm.Viability and proliferation of PBMC (T cells) was quantified by Alamar Blue reduction for the SAg and BT systems. For PBMC viability (referred to as PBMC Cytotoxicity within the assay endpoint names), cells were plated (75,000/well in a 96-well plate) and then chemical samples added for 1 h before addition of activators, SEB and TSST-1 (20 ng/mL final concentration each). Cells were incubated for 90 h. Then, Alamar Blue (20 uL/well) (Invitrogen, Cat DAL1100) was added for 6 h, and the plates were read with a fluorescence microplate reader at 546/580 nm (excitation/emission). For PBMC proliferation, cells were plated and activated as above but incubated for only 16 h prior to addition of Alamar Blue. Plates were read after 6 h.

Row | SMILES | outcome | AC50
1 | c1ccc2c(c1)Nc1ccccc1S2 | inactive | –
2 | OCC(F)(F)OC(F)(F)C(F)(F)OC(F)(F)C(F)(F)OC(F)(F)CO | inactive | 39.8 µM (active)
3 | CCCCc1ccccc1 | inactive | –
4 | c1ccc2c(c1)sc1ccccc12 | inactive | –
5 | CCC1(c2ccccc2)C(=O)N=C(O)NC1=O (stereo not given) | inactive | –
6 | CCCN(CCC)c1c([N+](=O)[O-])cc(C(C)C)cc1[N+](=O)[O-] | inactive | –
7 | CCOP(=S)(NC(C)C)Oc1ccccc1C(=O)OC(C)C (stereo not given) | inactive | –
8 | CCC(C)(C)c1ccc(O)cc1 | inactive | –
9 | CCCCN(CCCC)N=O | inactive | –
10 | Nc1cc2c3c(c1)C(c1ccccc1)=N[C@@H](NC(=O)c1cccnc1)C(=O)N3CC2 | inactive | –
11 | O=c1ssc(Cl)c1Cl | – | 9.81 µM (active)
12 | CCCCOCCOP(=O)(OCCOCCCC)OCCOCCCC | inactive | –
13 | O=C(O)C(F)(OC(F)(F)C(F)(F)C(F)(F)F)C(F)(F)F (stereo not given) | inactive | 10.7 µM (active)
14 | CC(C)(C)c1ccc(O)cc1 | inactive | –
15 | NC(=O)C(F)(F)C(F)(F)F | inactive | –
16 | COCCOCCO | inactive | –
17 | O=P(Oc1ccccc1)(Oc1ccccc1)Oc1ccccc1 | inactive | –
18 | O=S1(=O)OCC2C(CO1)C1(Cl)C(Cl)=C(Cl)C2(Cl)C1(Cl)Cl (stereo not given) | inactive | –
19 | CC(Cl)(Cl)C(=O)O | inactive | –

Row | SMILES | outcome | AC50
20 | O=P1(N(CCCl)CCCl)NCCCO1 (stereo not given) | inactive | –
21 | CSC(C)(C)C=NO | inactive | –
22 | CCOP(=S)(OCC)SCSc1ccc(Cl)cc1 | inactive | –
23 | CN(C)C(=O)Cl | inactive | –
24 | O=C(O)C(F)(F)OC(F)(F)C(F)(F)OC(F)(F)C(=O)O | inactive | –
25 | CCOP(=S)(S)OCC | inactive | –
26 | COP(N)(=S)OC | inactive | –
27 | CCOC(=O)c1ccccc1C(=O)OCC | inactive | –
28 | [N-]=[N+]=[N-] | inactive | –
29 | COP(=O)(O)OC | inactive | –
30 | Cc1c([N+](=O)[O-])cc2c(c1[N+](=O)[O-])C(C)(C)CC2(C)C | inactive | –
31 | O=C(O)C1C(C(=O)O)C2(Cl)C(Cl)=C(Cl)C1(Cl)C2(Cl)Cl (stereo not given) | inactive | –
32 | Nc1ccc(Cl)cc1 | inactive | –
33 | FC(F)(F)C(F)(C(F)(F)F)C(F)(F)C(F)(F)CC1CO1 (stereo not given) | inactive | 2.33 µM (active)
34 | CCOc1ccc(C(C)(C)COCc2cccc(Oc3ccccc3)c2)cc1 | inactive | –
35 | CC(C)(C)c1ccccc1OP(=O)(Oc1ccccc1)Oc1ccccc1 | – | 5.01 µM (active)
36 | CCCCN(CCCC)SN(C)C(=O)Oc1cccc2c1OC(C)(C)C2 | inactive | –
37 | N#Cc1c(-c2ccc(Cl)cc2)[nH]c(C(F)(F)F)c1Br | inactive | –
